According to publication PMC4552634, “A New Set of Chemical Starting Points with Plasmodium falciparum Transmission-Blocking Potential for Antimalarial Drug Discovery” (PLoS ONE, 2015):
Read-outs that look alike come from different tables or passages of the source. Among all 13,000 compounds or so, about 3,200 (25%) showed an effect of 50% or more. The list shows a part of the results.

System: P. falciparum stage V gametocytes
Set-up: BacTiter-Glo ATP luminescence viability of purified stage V gametocytes in 384-well plates, per cent inhibition versus DMSO
Details: 48 h, 5 µM, inhibitor

SMILES	% Inhibition	% Inhibition (% Inhibition)
COc1cc(C(=O)N2N=C(c3c(-c4ccccc4)c4cc(Br)ccc4[nH]c3=O)CC2c2cccc([N+](=O)[O-])c2)cc(OC)c1OC (centres unmarked) [TCMDC-124218]	43.01%	
COc1cc(Cc2cnc(N)nc2N)cc(OCCCCc2ccc([N+](=O)[O-])cc2)c1OC [TCMDC-137901]	2.332%	
CCCNCc1ccc(-c2ccc(CN(CC3CCCO3)C(=O)COc3ccccc3Cl)cc2)nc1 (centres unmarked) [TCMDC-141542]	45.23%	
COc1ccc2nccc([C@@H](O)CN3CCC(NCc4ccc5cccc(O)c5n4)CC3)c2n1 [TCMDC-140748]	43.79%	
Cn1cnnc1Sc1ccc(CN2CCOc3ccc(C4=CCCCC4)cc3C2)o1 [TCMDC-124661]	-23.49%	
COc1ccc2nccc([C@@H](O)CN3CCC(NC(=O)Cc4ccc(Br)c5ccccc45)CC3)c2c1 [TCMDC-141168]	-21.28%	
CC[C@H]1CN(Cc2ccco2)CC[C@H]1CCCc1ccnc2ccc(O)cc12 [TCMDC-140336]	6.613%	
O=C(NC1CC1)c1cnc(N2CCC(c3ccccc3)CC2)c(Cl)c1 [TCMDC-134605]	18.88%	
CCCCCCN1CCC(CNCc2cccc(Cl)c2)CC1 [TCMDC-141678]	45.32%	
CC(=O)N1CCC(C(=O)Nc2ccc(-c3cccc(-c4nc5c(C)cccc5[nH]4)c3)cc2)CC1 [TCMDC-132167]	-9.717%	
NC(=O)c1ccc(-c2ccc3ccnc(N)c3c2)cc1 [TCMDC-133429]	50%	
CCN(CC)CCN(Cc1ccc(-c2ccc(C(F)(F)F)cc2)cc1)C(=O)Cn1c(CCc2ccc(F)c(F)c2)cc(=O)c2ccccc21 [TCMDC-141026]	39.3%	
Brc1ccsc1-c1nc(NCCC(c2ccccc2)c2ccccc2)no1 [TCMDC-134185]	1.138%	
Cc1cccc2nc(-c3cccc(-c4ccc(CNCCNC(=O)c5ccnn5C)cc4)c3)[nH]c12.O=C(O)C(F)(F)F [TCMDC-133007]	31.89%	
COc1cccc(Nc2nc(C)cc(Nc3cccc(C#N)c3)n2)c1 [TCMDC-133448]	4.259%	
CC(C)(C(=O)NCCC1CCN(CCCCCNC(=O)/C=C/c2ccc(Cl)c(Cl)c2)CC1)c1ccc(Cl)cc1 [TCMDC-140002]	52.94%	
CN(C)CCNC(=O)[C@H](Cc1ccccc1)NC(=O)c1ccc(O)c(-c2ccc(Cl)c(Cl)c2)c1 [TCMDC-140864]	22.21%	
CCc1cn(CC(=O)N(CCOc2ccc(-c3ccc(C(F)(F)F)cc3)cc2)CCN(CC)CC)c(SCc2ccc(F)cc2)nc1=O [TCMDC-140925]	116.2%	
Cc1cc(-c2ccc(CN3Cc4ccccc4C3)cc2)ccc1S(=O)(=O)NCCN1CCCC1 [TCMDC-132293]	17.83%	
Oc1c(Br)cc2oc3c(c2c1CNCc1ccccc1)CCCC3 [TCMDC-124248]	19.71%	
CC(C)c1ncc(-c2ccncc2)c(C2CCC(CNC(=O)c3ccncc3)CC2)n1 (centres unmarked) [TCMDC-124824]	1.29%	
CC(=O)Nc1ccc(S(=O)(=O)Nc2ccc(Nc3nc(C)cc(N4CCCCC4)n3)cc2)cc1 [TCMDC-124950]	-6.943%	

SMILES	% Inhibition	% Inhibition (% Inhibition)
COc1ccc(/C=C/C(=O)Nc2ccc(-c3ccncc3)cc2)cc1CCCN(C)C [TCMDC-132082]	72.07%	
CN1CCC(C(=O)N(Cc2ccc(-c3ccc(CNCCc4ccccc4)cn3)cc2)C2CCN(Cc3ccccc3)CC2)CC1 [TCMDC-141552]	110.4%	
O=C(c1ccc(F)c2ccccc12)N1CCc2cc3nccc(N4CCN5CCC[C@H]5C4)c3cc21 [TCMDC-140043]	23.61%	
CC(=O)N/N=C/[C@H](CCc1ccccc1)NC(=O)[C@H](CC(C)C)NC(=O)c1ccc(OCCN2CCOCC2)cc1 [TCMDC-135916]	2.96%	
CCOC(=O)c1c(C)n(C2CCCCCC2)c2cc(Br)c(O)cc12 [TCMDC-124588]	-95.43%	
COc1ccc(CNC2CCN(C)CC2)cc1-c1cccc(S(=O)(=O)NCc2ccccc2)c1 [TCMDC-132267]	106.3%	
C=C[C@H]1CN2CC[C@H]1C[C@H]2[C@H](O)c1ccnc2ccc(OC)cc12 [TCMDC-123484]		-1.615%
Nc1nccc2ccc(-c3ccc(Oc4ccccc4)cc3)cc12 [TCMDC-133432]	19.11%	
CC(Cc1ccc(NC(=O)[C@@H](C)NCCc2cccc(Cl)c2)cc1)NCCc1cccc(Cl)c1 (some centres unmarked) [TCMDC-139831]	101.6%	
COC(=O)C(Cc1ccccc1)NC(=O)NC1CCN(c2ccnc(Nc3ccc(F)cc3)n2)C1 (centres unmarked) [TCMDC-133597]	34.56%	
COc1ccc(Nc2nc(N3CCCC3)c3ccccc3n2)cc1.Cl [TCMDC-124381]	-67.29%	
Cc1ccc(-c2nc(N3CCN(C(=O)c4ccco4)CC3)c3ccccc3n2)cc1 [TCMDC-124779]	-11.86%	
O=C(Nc1cc(C(F)(F)F)cc(C(F)(F)F)c1)N1CCC(CCN2CCC(c3c[nH]c4ccccc34)CC2)CC1 [TCMDC-140189]	108.5%	
Cn1nc(-c2cccc(CN[C@@H]3CCc4ccc(O)cc43)c2)c2cnc(NC3CCCC3)nc21 [TCMDC-135032]	-0.5073%	
O=C(Nc1cccc(C(F)(F)F)c1)c1cccc2[nH]c(C(F)(F)F)nc12 [TCMDC-141579]	65%	
COc1cc(NC(=O)Nc2ccc([N+](=O)[O-])cc2OC)c(OC)cc1Cl [TCMDC-124366]	14.63%	
COc1ccc(CNCc2cccc(-c3csc(-c4nc5ccccc5[nH]4)c3)c2)cc1 [TCMDC-132734]	-55.02%	
NC(=O)c1cccc(Nc2nccc(Nc3ccc(Oc4cccc(Cl)c4)c(Cl)c3)n2)c1 [TCMDC-138593]	-22.97%	
CCc1cccc2c(C#N)cn(CC(=O)Nc3ccc(OC)cc3)c12 [TCMDC-123527]	78.76%	
Cc1cc(-c2ccc(S(=O)(=O)Nc3cc4c(cc3OC(C)C)CCN(C)CC4)cc2)ccc1Cl [TCMDC-141488]	42.37%	
CC(C)CCNC(=O)C1Cc2c([nH]c3ccc(Br)cc23)C2(CCN(CCc3ccccc3)CC2)N1 (centres unmarked) [TCMDC-141179]	47.91%	
N#Cc1ccc2c(c1)CN(C1CCC(NC(=O)c3cc(-c4ccc(Cl)cc4)cs3)CC1)CCC2 (centres unmarked) [TCMDC-133504]	5.468%	
